# Screens from PubChem.
# S1P2 agonist: agonists of human S1P2 receptor; activation, % at 4.5 µM; AID 729; O95136; S1P2-expressing cell line, agonist reporter read-out; 0.46% of 97,000 active; in the data active = activation above about 16%
# Target sequence (O95136 whole entry, looked up): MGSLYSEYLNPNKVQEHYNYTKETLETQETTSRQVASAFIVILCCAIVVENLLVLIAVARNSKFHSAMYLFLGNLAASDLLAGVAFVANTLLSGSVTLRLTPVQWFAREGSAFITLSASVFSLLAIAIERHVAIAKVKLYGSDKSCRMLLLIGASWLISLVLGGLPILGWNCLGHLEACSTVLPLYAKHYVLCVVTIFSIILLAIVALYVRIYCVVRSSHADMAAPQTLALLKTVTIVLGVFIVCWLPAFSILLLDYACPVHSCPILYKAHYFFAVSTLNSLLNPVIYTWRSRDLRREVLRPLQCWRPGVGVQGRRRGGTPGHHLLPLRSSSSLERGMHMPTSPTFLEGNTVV
# DAT uptake mod: modulates human dopamine transporter uptake under cocaine. Q01959. LLC-PK1 hDAT cells, [14C]-dopamine uptake with cocaine IC80; actives deviate in either direction. B-score at 10 µM. 1.3% of 110,000 active. AID 449768;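 active = Z score or B-score, a plate-position-corrected score, falls beyond the plate's 99.7% confidence bounds, in either direction; inactive = both scores lie inside the 99.7% bounds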
# GALR2 agonist: agonists of human galanin receptor 2 (GALR2). O43603. GALR2-expressing cells, agonist activation read-out. activation, % (concentration not given with the values). 0.48% of 140,000 active. AID 803; in the data active = activation above about 5%, passing the limit was not always enough
# GALR2 blocker: blocks the human galanin receptor 2. O43603. GALR2-expressing cells, antagonist mode. inhibition, % at 4 µM. 0.39% of 140,000 active; in the data active = inhibition above about 27%;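 also: cells stimulated with galanin 1-16 at roughly its EC80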
# S1P2 blocker: antagonists of human S1P2 receptor; cell-based S1P2 antagonist assay, inhibition at 5 uM; O95136; inhibition, % at 5 µM; AID 736; 0.21% of 97,000 active; in the data active = inhibition above about 45%;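 also: CRE beta-lactamase reporter cells expressing human S1P2 stimulated with S1P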
# Numbers stand for hits; . = inactive; / = no result given. A selection: hits, their analogues and other compounds. The true share with any hit is near 2.1%.
SMILES,S1P2 agonist,DAT uptake mod,GALR2 agonist,GALR2 blocker,S1P2 blocker
Cc1nn(C)cc1CNC(=O)C1(C)CC1(Cl)Cl (configuration not stated),/,/,.,.,/
CC1CCN(CC(=O)Nc2cccc([N+](=O)[O-])c2)CC1,.,-2.8,.,.,.
O=S(=O)(NCc1cc(-c2ccccc2)no1)c1ccc(Cl)cc1,.,.,.,.,.
CCOC(=O)C1CCCN(C(=O)CSc2nccn2C)C1 (configuration not stated),.,-3,.,.,.
Nc1nc(SCc2ccc([N+](=O)[O-])cc2)nc2nc3c(cc12)CCCC3,/,/,5.1,.,/
CCOC(=O)c1[nH]c2ccc(F)cc2c1NC(=O)C1=COCCO1,.,.,.,.,.
CCOC(=O)C(C)c1ccc2cc(OC)ccc2c1 (configuration not stated),.,-4.2,.,.,.
O=C(NC(=S)Nc1nc2c(s1)CSc1ccccc1-2)c1ccccc1,.,.,.,.,.
CCOC(=O)Nc1ccc2c(c1)N(C(=O)CCN(C)C)c1ccccc1S2,.,.,.,30,.
Cc1ccc(-c2cc(C(F)F)nc(NCc3cccs3)n2)cc1,/,/,.,.,/
CC(=O)c1c(C)nn(CC(O)COc2ccc3c(c2)CCC3)c1C (configuration not stated),.,14.9,.,.,.
Cc1ccc(-c2cc(-c3ccc(C)o3)nc(N)c2C#N)cc1,.,.,.,.,.
CCOC(=O)CN1C(=O)C(Sc2n[nH]c(-c3ccc(O)cc3)n2)CCc2ccccc21 (configuration not stated),.,.,.,.,.
Cn1c(/C=N/c2nc3ccccc3[nH]2)nc2ccccc21,.,-2.4,.,.,.
COc1cc2c(cc1OC)-c1cc(NC3CCCCCC3)nc(=O)n1CC2,42,.,.,.,.
Cc1[nH]n2c(=O)c3c(nc2c1-c1ccc(Cl)cc1)CCC3,/,-2.7,.,.,/
CC(C)c1onc(C(=O)NCc2ccccc2)c1[N+](=O)[O-],/,/,.,.,/
N#CC1=C(N)C(C#N)(C#N)[C@H](c2ccncc2)[C@H]2CN(C(=O)OCc3ccccc3)CC=C12,/,2.8,.,.,/
O=C(c1ccco1)N1CCN(S(=O)(=O)c2cccc(C(F)(F)F)c2)CC1,.,-1.8,.,.,.
Cc1oc2nc(SCC(=O)NC3CCCCC3)nc(N)c2c1C,.,.,.,.,.
CCNc1nc(NCC)n2c(SCc3nc4ccccc4c(=O)[nH]3)nnc2n1,43,.,.,.,.
CCOC(=O)NC(NC(=S)Nc1ccc(OC)cc1)C(Cl)(Cl)Cl (configuration not stated),/,/,.,.,/
CC1CCCCN1C(=O)Cc1ccc(F)cc1 (configuration not stated),.,-8,.,.,.
Cc1ccc(C)c(NC(=S)NC(NC(=O)N(C)C)C(Cl)(Cl)Cl)c1 (configuration not stated),.,.,.,.,.
O=C(CCn1c(=O)oc2ccccc21)N1CCN(c2ccccc2Cl)CC1,.,3.4,.,.,.
SMILES,S1P2 agonist,DAT uptake mod,GALR2 agonist,GALR2 blocker,S1P2 blocker
O=c1oc2ccccc2cc1-c1nc2ccccc2o1,.,.,.,.,.
Cc1ccc(-c2cc(-c3ccc(F)cc3)c(C#N)c(N)n2)o1,/,/,.,.,/
COc1ccc(OC)c(CNC(=O)CCN2C(=O)COc3ccccc32)c1,.,1.6,.,.,.
CN(C)/C=N/c1c(C#N)cnn1-c1ncnc2sc(-c3ccccc3)cc12,.,3.2,.,.,.
CC1CCC(C(=O)NC(C(=O)N2CCC(N3CCCCC3)CC2)C(C)C)CC1 (configuration not stated),.,-2.7,.,.,.
CC(=O)Nc1ccc(NC(=O)CSC2=NCCS2)cc1,.,.,.,.,.
O=C(O)CCN1CC2([N+](=O)[O-])C=CC(=O)C([N+](=O)[O-])(C1)C2CC(=O)c1ccccc1 (configuration not stated),/,/,.,.,/
CCn1cc(C(=O)NCc2cccs2)c(=O)c2ccc(C)nc21,.,2.9,.,.,.
COc1cc2c(cc1OC)-c1cc(Nc3ccc4c(c3)OCCO4)nc(=O)n1CC2,20,.,.,.,.
CC(CCc1ccccc1)NC(=O)N1CCOCC1 (configuration not stated),/,/,.,.,/
O=C1C2C3C=CC(C4CC34)C2C(=O)N1Cc1ccco1 (configuration not stated),/,/,.,.,/
CCc1nc2ccccc2c(C(=O)Oc2ccc(C(=O)OC)cc2)c1C,/,/,.,.,/
C/C(CC(=O)Nc1ccccn1)=N\NC(=O)C(=O)Nc1ccccc1C,.,3.2,.,.,.
COC(=O)c1ccc(OC(=O)c2ccco2)cc1,.,-7.5,.,.,.
CCCc1nc2ccccc2c(=O)n1/N=C/c1ccc(O)cc1,.,.,.,.,.
COc1cc2c(cc1OC)-c1cc(OCc3cccnc3)nc(=O)n1CC2,23,.,.,.,.
CC(NC(=O)COc1cc(=O)n(C)c2ccccc12)c1ccc2c(c1)OCCO2 (configuration not stated),.,1.7,.,.,.
O=C(COc1ccc2ccccc2c1)Nc1cccc2cccnc12,.,-7.6,.,.,.
CCC(=O)c1cn(CC(=O)NCc2cccnc2)c2ccccc12,.,.,.,.,.
Cc1cc(N2CCN(c3ccccc3)CC2)nc(-n2nc(C)cc2C)n1,.,.,.,.,.
COc1cc2c(cc1OC)-c1nnc(-c3cccs3)n1C1(CCCC1)C2,.,.,.,.,.
COc1ccc(C2c3c(-c4cc(Cl)c(C)cc4O)n[nH]c3C(=O)N2Cc2cccnc2)cc1OC (configuration not stated),.,2.96,.,.,.
O=C(Nc1ccccc1OC(F)F)c1ccc(Br)o1,.,-2.5,.,.,.
O=[N+]([O-])c1cccc(-c2nc(-c3ccncc3)no2)c1,36,/,.,.,.
CC1(c2nnc(-c3ccncc3)o2)CC(c2ccc(F)cc2)=NO1 (configuration not stated),/,-2.3,/,/,/
SMILES,S1P2 agonist,DAT uptake mod,GALR2 agonist,GALR2 blocker,S1P2 blocker
COCCn1c(SCc2nc(N)nc(Nc3ccccc3C)n2)nc2ccccc2c1=O,.,.,.,.,.
COc1ccc(C(=O)Nc2nc3c(s2)CCCC3)cc1S(=O)(=O)N1CCCc2ccccc21,/,/,.,.,/
O=C(Cc1ccc(-n2c(=O)[nH]c3ccsc3c2=O)cc1)N1CCN(c2ccc(Cl)cc2)CC1,/,/,.,.,/
CCn1c(COc2ccc(C)cc2)nnc1SCC(=O)C(C)(C)C,.,.,.,.,.
CN1/C(=C\C(=S)NC(=O)c2ccc([N+](=O)[O-])cc2)C(C)(C)c2ccccc21,/,/,.,.,/
CCOC(=O)CSC1=C(C#N)C(c2ccccc2Cl)C(C(=O)OC)C(=O)N1 (configuration not stated),.,.,.,.,.
CCOC(=O)c1cccc(NC(=O)C2(S(=O)(=O)c3ccc(Cl)cc3)CC2)c1,/,/,.,.,/
O=C(NCCN1CCOCC1)c1cc(S(=O)(=O)NCCCN2CCCC2=O)ccc1Cl,.,.,.,.,.
CCOC(=O)c1c(C)n(C)c2ccc(OCC(O)CN3CCN(C)CC3)cc12 (configuration not stated),.,.,.,.,.
